esBAF inh – blocks esBAF chromatin remodeling in mouse ES cells. Bmi1-luciferase knock-in reporter, 24 h; 100% = twice the neutral-well signal. reporter increase, % at 12.5 µM. 2% of 350,000 active. AID 602393; in the data active = activation above about 40%; inconclusive = no clear call, values can overlap the other calls;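 note: a rise in the Bmi1 reporter signal indicates esBAF inhibition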
C2C12 statin – suppression of simvastatin myotoxicity; C2C12 myotubes + simvastatin, ATP luminescence, 48 h; scaled: DMSO 0, geranylgeraniol control 100; rescue of ATP level, % at 7.49 µM; 0.78% of 330,000 active; AID 602340;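 active = mean ATP rescue above about 67%, or every replicate alone reaching that limit, limit read from the data, passing the limit was not always enough; inconclusive = no clear call, values can overlap the other calls; inactive = mean under the limit and some replicate under it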;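 note: myotubes were challenged with 10 µM simvastatin during compound exposure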
Rtt109 Vps75 – C. albicans Rtt109 histone acetyltransferase inhibition | Q5AAJ8 | purified Rtt109/Vps75, ThioGlo CoA-SH fluorescence, 4 h | inhibition, % at 34.9 µM | 0.16% of 330,000 active;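 active = inhibition of at least 50% in every replicate; inconclusive = best replicate reaches 50% inhibition but some replicates fall short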
Target sequence (Q5AAJ8 whole entry, looked up): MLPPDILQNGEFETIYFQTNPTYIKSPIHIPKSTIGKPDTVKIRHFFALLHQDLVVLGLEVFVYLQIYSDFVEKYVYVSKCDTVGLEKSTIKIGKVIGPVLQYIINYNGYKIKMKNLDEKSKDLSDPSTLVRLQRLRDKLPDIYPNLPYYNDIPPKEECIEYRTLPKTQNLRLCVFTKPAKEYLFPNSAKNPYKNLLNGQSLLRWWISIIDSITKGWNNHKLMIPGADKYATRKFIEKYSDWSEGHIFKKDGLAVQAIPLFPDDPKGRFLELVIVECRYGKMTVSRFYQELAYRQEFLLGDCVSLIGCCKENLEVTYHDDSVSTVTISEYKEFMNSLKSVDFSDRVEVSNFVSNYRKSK
MITF act – MITF TRPM1 promoter activation in melanoma cells; SK-MEL-5 TRPM1-promoter luciferase, 24 h; % of positive control, neutral wells = 0; 0.75% of 300,000 active; activation, % at 12.5 µM;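 active = mean activation of at least 80% with every replicate also reaching 80%; inconclusive = mean reaches 80% but some replicate falls short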
Wnt bcat act – activators of Wnt/beta-catenin signaling; activation, % at 9.35 µM; 1.2% of 300,000 active; Wnt/beta-catenin reporter cell assay, activator, plate reader; AID 743398; in the data active = activation above about 30%, passing the limit was not always enough; inconclusive = no clear call, values can overlap the other calls
Of the large screens only hits and unclear results are named; the others gave an inactive call. Sampled rows, rich in hits. Any-hit rate of the full collection: about 3.1%.

O=C1C=C(c2cccc(Cl)c2)C[C@@H](c2ccc3c(c2)OCO3)C1	C2C12 statin 133.7
Fc1ccc2nc(Nc3nc4cc5c(cc4s3)OCCO5)sc2c1	MITF act 85 (no result: esBAF inh, C2C12 statin, Wnt bcat act)
Cc1csc2nc(CCNS(=O)(=O)c3cccs3)cn12	esBAF inh 53
COc1ccc(NC(=O)Nc2ccc3c(c2)C(=O)N([C@H](C)CO)C[C@@H](C)[C@H](CN(C)S(=O)(=O)c2cccs2)OCCCC[C@@H](C)O3)cc1	none (no result: C2C12 statin, Rtt109 Vps75, MITF act, Wnt bcat act)
CCOC(=O)c1cncc(NC(=O)c2ccccc2)c1	C2C12 statin 95.4 (no result: Wnt bcat act)
CCC(=O)Nc1ccc2c(c1)C(=O)N(C)[C@@H]1CC[C@H](CC(=O)NCCCN(C)C)O[C@H]1CO2	none (no result: Rtt109 Vps75, MITF act, Wnt bcat act)
Brc1ccc(Cn2c(-c3cncs3)nc3ccccc32)cc1	none (no result: MITF act, Wnt bcat act)
CCCNC(=O)N1C[C@H](C)[C@H](OC)CN(C)C(=O)c2cc(NC(=O)C3CCC3)ccc2OC[C@H]1C	none (no result: Rtt109 Vps75, MITF act, Wnt bcat act)
CCOC(=O)c1c(C)[nH]c(C2=NNC(=NC3CC3)SC2)c1C	Rtt109 Vps75 71 (no result: esBAF inh, C2C12 statin, Wnt bcat act)
O=[N+]([O-])c1ccccc1N=Nc1c(O)[nH]c2ccc(F)cc12	Wnt bcat act 31 (no result: esBAF inh, C2C12 statin)
Brc1ccc(-c2cnc(-c3cccs3)o2)cc1	esBAF inh 67 (no result: C2C12 statin, MITF act, Wnt bcat act)
C[C@H](CO)N1C[C@H](C)[C@@H](CN(C)CC2CC2)Oc2ccc(N(C)C)cc2CC1=O	none (no result: Rtt109 Vps75, MITF act, Wnt bcat act)
CN1CCN(C(=S)SCc2nc(N)nc(Nc3ccc(F)cc3)n2)CC1	none (no result: esBAF inh, C2C12 statin)
Cc1ccc(/C=C2/CCc3c([nH]c4ccccc34)C2=O)cc1	MITF act 100, Wnt bcat act 54
FC(F)Sc1ccc(NC(=S)NC2CCCCC2)cc1	esBAF inh 50 (no result: Wnt bcat act)
c1ccc(-c2noc(-c3cccnc3)n2)cc1	Wnt bcat act inconclusive
Cc1ccc2nc(NCCc3ccc(Cl)cc3)c3nncn3c2c1	none
Cc1ccc(C(=O)Nc2ccc3nc(C)sc3c2)o1	esBAF inh inconclusive (no result: Rtt109 Vps75, MITF act)
Fc1ccccc1CSc1ncnc2c1oc1ccccc12	esBAF inh 42
CCC(=O)Nc1ccc2c(c1)C(=O)N(C)C[C@@H](OC)[C@H](C)CN(Cc1ccncc1)[C@@H](C)CO2	none (no result: Rtt109 Vps75, MITF act, Wnt bcat act)
COc1ccccc1C(=O)Nc1nc(C)cc(C)n1	none (no result: esBAF inh, C2C12 statin, Rtt109 Vps75, MITF act)
Brc1ccc2oc3c(N4CCOCC4)ncnc3c2c1	esBAF inh 48
Cc1cc(NC(=O)CSc2cn(CCNC(=O)c3ccccc3)c3ccccc23)no1	esBAF inh 47 (no result: Wnt bcat act)
O=C(CCCCCN1C(=O)c2ccccc2C1=O)Nc1ccc2c(c1)OCCO2	C2C12 statin 109
COc1ccccc1-c1nnc(NC(=O)C(C)Sc2nncn2C)s1 (stereo not given)	none (no result: esBAF inh, C2C12 statin)
COc1cc(OC)c(-c2nc3cnccc3n2C)cc1OC	none
C[C@@H]1CCCCO[C@@H](CN(C)C(=O)Nc2cccc3ccccc23)[C@H](C)CN([C@H](C)CO)C(=O)c2cc(NC(=O)c3ccncc3)ccc2O1	C2C12 statin 135 (no result: Rtt109 Vps75, MITF act, Wnt bcat act)
COc1ccc(S(=O)(=O)N2CCCCC2)cc1C(C)C	C2C12 statin 112.8 (no result: Wnt bcat act)
Nc1nc(SCC(=O)Nc2ccc(Cl)cc2)[nH]c(=O)c1-c1ccccc1	C2C12 statin 122
CC(C)(C)c1ccc(C(=O)Nc2ccc(C(=O)NCc3cccnc3)cc2)cc1	none
CCCCNC(=O)N(C)c1nc2ccccc2s1	esBAF inh 64
N/C(=N\OC(=O)c1ccc(F)cc1)c1ccc(Br)cc1	esBAF inh 56.2, Wnt bcat act 44.2
Cc1cc(Cl)c(S(=O)(=O)Nc2ccc3c(c2)OCO3)cc1OCC(=O)NC1CCCCC1	none (no result: MITF act, Wnt bcat act)
C[C@H](CO)N1C[C@H](C)[C@H](CN(C)C(=O)NC2CCCCC2)Oc2ncc(C#Cc3cccc(F)c3)cc2C1=O	none (no result: Rtt109 Vps75, MITF act, Wnt bcat act)
C=CCNc1nc(C(=O)OCC(=O)c2ccc(F)cc2)cs1	none
Cc1ccsc1CN(C)C(=O)c1cc(S(=O)(=O)N2CCOCC2)ccc1N1CCCC1	Wnt bcat act 44.0
COc1ccc(-c2cc([C@H]3[C@H]4C=CC[C@@H](C)[C@@H]4C(=O)N3Cc3ccccc3)ccc2F)cc1OC	esBAF inh 48
CC(Sc1ncnc2sc(-c3ccccc3)cc12)C(=O)N1CCNC1=O (stereo not given)	none
C[C@H](CO)N1C[C@H](C)[C@H](CN(C)S(=O)(=O)c2ccc(F)cc2)Oc2ccc(NC(=O)Nc3cccc4ccccc34)cc2C1=O	none (no result: Rtt109 Vps75, MITF act, Wnt bcat act)
Cc1cc(C(=O)CSc2nnnn2-c2ccccc2)c(C)n1CCc1ccccc1	C2C12 statin 107
COc1ccc2nc(N3CCN(C(=O)C4COc5ccccc5O4)CC3)sc2c1 (stereo not given)	MITF act 100.0 (no result: esBAF inh, C2C12 statin)
CCOC(=O)c1nnc(-c2ccc(C)cc2)nc1Sc1ccc(Cl)cc1	C2C12 statin 109
Oc1c(C(Nc2nccs2)c2ccc(C(F)(F)F)cc2)ccc2cccnc12 (stereo not given)	none (no result: esBAF inh, C2C12 statin)
CO[C@H]1CN(C)C(=O)c2ccc(NS(=O)(=O)c3cn(C)cn3)cc2OC[C@H](C)N(CCC(F)(F)F)C[C@H]1C	none (no result: Rtt109 Vps75, MITF act, Wnt bcat act)
COc1ccc(C2NC(=O)C(C#N)=C(S)N2c2cccc(C)c2)cc1OC (stereo not given)	Rtt109 Vps75 73.6 (no result: esBAF inh, C2C12 statin)
C[C@@H]1CN([C@H](C)CO)C(=O)c2cc(NC(=O)Cc3cn(C)c4ccccc34)ccc2O[C@@H]1CN(C)S(=O)(=O)c1ccc(F)cc1	none (no result: C2C12 statin, Rtt109 Vps75, MITF act, Wnt bcat act)
COc1cccc(NC(=O)c2ccc3c(c2)CCN3S(C)(=O)=O)c1	esBAF inh 55.8 (no result: MITF act)
Cc1cc(=O)oc2cc(OCC(=O)Nc3nccs3)ccc12	Wnt bcat act 38
O=C(NCCc1c[nH]c2ccccc12)c1ccc2c(c1)OCO2	none
C[C@@H]1CN([C@H](C)CO)C(=O)c2cc(NC(=O)Nc3ccc4c(c3)OCO4)ccc2O[C@@H](C)CCCCO[C@H]1CN(C)Cc1ccccc1	none (no result: Rtt109 Vps75, MITF act, Wnt bcat act)
CCOC(=O)c1sc(NC(=O)c2ccccc2)cc1C	esBAF inh 57.3 (no result: MITF act, Wnt bcat act)
COc1ccc(C)cc1C(=O)C1CC(C(=O)O)C(C)(C)C1C (stereo not given)	C2C12 statin 104 (no result: Wnt bcat act)
C[C@H]1CN([C@@H](C)CO)C(=O)c2cccc(NS(=O)(=O)c3ccccc3)c2O[C@H]1CN(C)S(=O)(=O)c1ccc(Cl)cc1	none (no result: Rtt109 Vps75, MITF act, Wnt bcat act)
O=C(CSC(=S)N1CCCCC1)c1ccccc1	none (no result: Wnt bcat act)
CC(=O)N(C)C[C@H]1Oc2ncc(C#CC(C)(C)O)cc2C(=O)N([C@@H](C)CO)C[C@H]1C	none (no result: Rtt109 Vps75, MITF act, Wnt bcat act)
CC(C)(C)NCC(=O)N/N=C/c1ccc(OCc2ccccc2)cc1	MITF act 86.7 (no result: esBAF inh, C2C12 statin)
CCOc1cc(/C=N\Nc2ccc([N+](=O)[O-])cc2)ccc1OCC(=O)Nc1ccc(C)c(C)c1	C2C12 statin 102.6
Fc1ccccc1OCCCN1CCOCC1	C2C12 statin 169 (no result: Wnt bcat act)
CO[C@H]1CN(C)C(=O)c2ccc(NC(=O)Nc3ccc4c(c3)OCO4)cc2OC[C@@H](C)NC[C@@H]1C	esBAF inh 56.4 (no result: Rtt109 Vps75, MITF act, Wnt bcat act)
CCC(=O)Nc1ccc2c(c1)C(=O)N(C)C[C@@H](OC)[C@@H](C)CN(C(=O)c1ccccn1)[C@@H](C)CO2	none (no result: Rtt109 Vps75, MITF act, Wnt bcat act)
CC1CCC(C(C)C)C(=O)/C1=C/c1ccc(N)cc1 (stereo not given)	esBAF inh 59, MITF act 112, Wnt bcat act 53
N#Cc1nc(-c2ccco2)oc1NCCCn1ccnc1	C2C12 statin 129
O=C(Nc1nccs1)c1ccc(COc2ccc(F)cc2)o1	esBAF inh 60
COc1cccc(N=Nc2c(=O)[nH]n3c(=O)cc(C)[nH]c23)c1	C2C12 statin 94
COC(=O)[C@@H](Cc1c[nH]c2ccccc12)NC(=O)c1ccc2c(c1)OCO2	esBAF inh 68, Wnt bcat act 38
Cn1c(CNc2ccc(O)cc2)nc2ccccc21	none
O=C(c1cc(-c2cccc(Cl)c2)on1)N1CCOCC1	esBAF inh 44, MITF act 101
